Test results from PubChem BioAssay AID1671190 (National Center for Advancing Translational Sciences (NCATS), 2021).
Hit rate of the full screen: of about 580,000 compounds, about 6,100 (1.1%) were called active. About 15% were inconclusive and are not listed. The call rests on the fitted dose curve; in most records, active means well fitted inhibition curve with a large enough effect; inconclusive means small, poorly fitted or top-dose-only effect, or another doubt; inactive means no such curve, though single readings can be large or run the other way. The full list was thinned out, with actives kept by preference.

What follows are molecules tested against Polyunsaturated fatty acid lipoxygenase ALOX12 (Homo sapiens) (UniProt P18054) (assay: Primary qHTS assay for inhibitors of human arachidonate 12S-lipoxygenase (ALOX12): Round 2). Conditions: purified 12hLO, xylenol orange hydroperoxide absorbance; series mostly up to 108 µM; activity change, negative = inhibition: at the top concentration.
How it was run: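 Purified human 12hLO at 150 nM in 25 mM Hepes, 0.01% Triton X-100, pH 7.0, preincubated 15 min at room temperature with compound. Reaction started with 40 uM arachidonic acid, 30 min at room temperature. Hydroperoxide measured by Fe-xylenol orange, 573/405 nm absorbance ratio.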
On the % scale 0 is the no-effect control and ±100 the full control effect; potency means the concentration at half of the fitted maximal effect.

Chain of Polyunsaturated fatty acid lipoxygenase ALOX12 (Homo sapiens) (P18054 whole entry, looked up): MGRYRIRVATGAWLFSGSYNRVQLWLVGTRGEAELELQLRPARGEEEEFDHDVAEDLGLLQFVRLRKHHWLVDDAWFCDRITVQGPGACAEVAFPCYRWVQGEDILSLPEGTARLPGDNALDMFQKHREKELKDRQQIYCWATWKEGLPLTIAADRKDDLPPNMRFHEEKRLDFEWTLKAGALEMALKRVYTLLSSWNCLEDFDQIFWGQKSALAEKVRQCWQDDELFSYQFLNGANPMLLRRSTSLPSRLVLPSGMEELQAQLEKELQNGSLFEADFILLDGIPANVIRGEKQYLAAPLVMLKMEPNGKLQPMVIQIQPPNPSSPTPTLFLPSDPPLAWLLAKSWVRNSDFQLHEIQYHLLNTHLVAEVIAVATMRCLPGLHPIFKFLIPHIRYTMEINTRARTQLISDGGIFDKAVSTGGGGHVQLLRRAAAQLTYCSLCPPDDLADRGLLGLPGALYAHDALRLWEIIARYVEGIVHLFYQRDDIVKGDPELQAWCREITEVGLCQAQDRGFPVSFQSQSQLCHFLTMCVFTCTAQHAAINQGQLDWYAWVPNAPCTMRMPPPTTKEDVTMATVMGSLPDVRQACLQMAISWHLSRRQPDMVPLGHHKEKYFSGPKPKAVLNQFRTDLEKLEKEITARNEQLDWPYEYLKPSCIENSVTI

| Compound | activity change, negative = inhibition | Potency |
| --- | --- | --- |
| COc1ccc(CC(=O)N2CC3ON=C(c4c(F)cccc4Cl)C3C2)cc1OC (stereo not given) | 0.305% (inactive) | – |
| Fc1ccc(N/N=C/c2ccc(-c3ccccc3)cc2)c(F)c1 | – | 2.24 µM (active) |
| COc1ccc(Br)cc1/C=N/Nc1ccc(S(=O)(=O)Nc2ccccc2C(=O)O)cc1[N+](=O)[O-] | – | 14.1 µM (active) |
| COc1cccc(Oc2coc3cc(OC)ccc3c2=O)c1 | 21.4% (inactive) | – |
| Fc1ccc(Nc2nc(SCc3ccccc3Cl)nc3ccccc23)cc1 | -21.5% (inactive) | – |
| O=C(Nc1ccc(S(=O)(=O)Nc2ncccn2)cc1)c1cncc(Br)c1 | -19.6% (inactive) | – |
| Cc1ccc(NC(=O)C2Cc3ccccc3O2)cc1S(N)(=O)=O (stereo not given) | 26.3% (inactive) | – |
| COc1ccc(C2=C(C)C(=NC(C)C34CC5CC(CC(C5)C3)C4)NS2(=O)=O)cc1 (stereo not given) | 1.75% (inactive) | – |
| Cc1ccc(C(=O)N/C(=C\c2ccco2)C(=O)N2CCSCC2)cc1C | 14.6% (inactive) | – |
| c1ccc([C@@H]2CNC[C@H]2COCC2CC2)nc1 | 0.121% (inactive) | – |
| O=C(OCC(=O)N1CCOCC1)c1ccc2ccccc2c1 | 198% (inactive) | – |
| O=CN1CCN(C(=O)CCC(=O)O)CC1 | 1.54% (inactive) | – |
| O=C(CSc1ncccn1)N1CCCC1 | 12% (inactive) | – |
| Cc1cc2oc(C(=O)NCc3ccc4c(c3)OCO4)cc(=O)c2cc1C | -0.692% (inactive) | – |
| CCN(CC)CCNc1ncnc2c1cnn2-c1cc(Cl)ccc1C | -27.4% (inactive) | – |
| O=C(NCc1ccccc1)c1cccc(NC(=O)C2CCCCC2)c1 | -2.41% (inactive) | – |
| O=C(COC(=O)c1cccc(NS(=O)(=O)c2ccccc2)c1)NCc1cccs1 | 1.83% (inactive) | – |
| CCOc1ccccc1OCCN | -30.9% (inactive) | – |
| CCCCn1nc(C(=O)Nc2cc(Cl)ccc2C)c2ccccc2c1=O | 3.35% (inactive) | – |
| COC(=O)C1CCN(c2nc3ccccc3nc2C(C#N)C(=O)NC2CCCC2)CC1 (stereo not given) | -2.98% (inactive) | – |
| CC(=O)C1=C(O)C(=O)N(c2ccc(Br)cc2)C1c1ccc([N+](=O)[O-])cc1 (stereo not given) | – | 31.6 µM (active) |
| CC1(C)Cc2ccccc2-c2nnc(-c3cccc(O)c3)n21 | 0% (inactive) | – |
| N#CC1=C(N)OC2=C(C(=O)CC(c3ccccc3)C2)C1c1cccs1 (stereo not given) | – | 11.2 µM (active) |
| CC(=O)N1CCc2nc(C3CC3)nc(-c3ccc(Cl)cc3)c2C1 | 7.6% [at 176 µM] (inactive) | – |
| CC(C)C(=O)Nc1cc(Cl)ccc1Cl | 1.43% (inactive) | – |

| Compound | activity change, negative = inhibition | Potency |
| --- | --- | --- |
| COc1ccc(Cn2c(CN(C)S(C)(=O)=O)n[nH]c2=O)cc1 | 68.5% (inactive) | – |
| CCOC(=O)C1Cn2c(nc3c(c2=O)C(C)(CC)Cc2ccccc2-3)S1 (stereo not given) | 0% (inactive) | – |
| Oc1ccccc1C1=NN(c2ccccc2)C(c2ccccc2)C1 (stereo not given) | – | 15.8 µM (active) |
| COc1ccc(OCCSC(C)C(N)=O)cc1 (stereo not given) | 0.76% (inactive) | – |
| O=C1Nc2ccc(-c3ccc(Cl)cc3)cc2C(=O)N2CC[C@H](NC(=O)N3CCOCC3)[C@@H]12 | -2.01% (inactive) | – |
| CCOc1ccc(C(=O)N2c3ccccc3NC(=O)C2CC(=O)Nc2cccc(C(F)(F)F)c2)cc1 (stereo not given) | -13.4% (inactive) | – |
| Cc1ccc(C)c(/C=C/c2nc3ccccc3s2)c1 | -17% (inactive) | – |
| COc1ccc(C(=O)c2sc(Nc3cccc(F)c3)nc2N)cc1 | 3.41% (inactive) | – |
| O=C1NC(=O)C(=Cc2cccc(C(F)(F)F)c2)S1 | -31.5% [at 57.4 µM] (inactive) | – |
| COc1cccc(NC(=O)c2csnn2)c1 | -18.6% (inactive) | – |
| CCCn1nc(C(=O)NC2CCN(C(C)C)CC2)c2ccccc2c1=O | 3.11% (inactive) | – |
| Cc1ncc(-c2ccc(S(=O)(=O)Nc3ccc(F)c(F)c3)cc2)o1 | -25.2% (inactive) | – |
| CC(C)Oc1c(Br)cc(Br)cc1/C=N/NC(N)=S | – | 35.5 µM (active) |
| S=C(NN=Cc1ccccn1)Nc1ccccn1 | – | 39.8 µM (active) |
| CCOC(=O)c1c(C)c(CCC(=O)NCCN2CCOCC2)c(C)n1C | -3.28% (inactive) | – |
| CCOc1ccc(S(=O)(=O)N2CCC(C(=O)NCc3ccccn3)CC2)cc1Cl | -25.1% (inactive) | – |
| COc1ccc(C(=O)CSc2nnc(NC(=O)C3CC(=O)N(c4cccc(OC)c4)C3)s2)cc1 (stereo not given) | 8.34% (inactive) | – |
| Cc1ccc(C)c(N2CCN(c3ccc4cc(S(=O)(=O)N5CCC(C)CC5)ccc4n3)CC2)c1 | – | 50.1 µM (active) |
| Cc1nn2c(c1-c1ccnn1C(C)C)N(C(=O)c1ccc(Oc3ccccc3)cc1)CCC2 | 51.4% (inactive) | – |
| Cc1ccc(C(=O)Nc2cnc3ccccc3c2)cc1[N+](=O)[O-] | 12.7% (inactive) | – |
| COc1ccccc1Oc1coc2cc(OCc3ccc(Cl)cc3)ccc2c1=O | -11% (inactive) | – |
| COc1ccc(/C=C2/C(=O)OCc3cc(OC)c(OC)cc32)c(OC)c1 | -14.4% (inactive) | – |
| Cc1cccc(-n2nc(-c3c(C)nc4scc(CC(=O)NCCC(C)C)n4c3=O)cc2C)c1C | 72.6% (inactive) | – |
| CCc1nnsc1C(=O)N(C)Cc1c(F)cccc1Cl | 34% (inactive) | – |
| NC(=O)CN1C(=O)C(O)(CC(=O)c2ccc3c(c2)OCO3)c2ccccc21 (stereo not given) | -0.761% (inactive) | – |
